# Results taken from PubChem BioAssay AID1159580 (chemical genetic matrix, 2015).
# Out of some 5,500 compounds screened, about 2,000 (36%) were called active. About 18% were inconclusive and are not listed. The list shows a part of the results. Values without a mark were called inactive. Rule as the data show it: active = normalized growth mostly below about 0.91 (no sharp cut-off); inconclusive = no clear call, values can overlap the other calls; inactive = mostly above about 0.92.
# Assay: chemical genetic growth profiling, strain panel (AID 1159580);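 also: tested at 20 µM; growth read once vehicle control cultures reached saturation at 30 °C; 1 = growth at the plate median or of vehicle wells; lower values mean less growth of the strain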
# Details: S. cerevisiae deletion strains, growth OD
# [1] = locus YAL021C, strain ccr4, active compounds read low
# [2] = locus YAL026C, strain drs2, active compounds read low
# [3] = locus YAL030W, strain snc1, active compounds read low
# [4] = locus YBL061C, strain skt5, active compounds read low
# [5] = locus YBR009C, strain hhf1, active compounds read low
# [6] = locus YBR023C, strain chs3, active compounds read low
# [7] = locus YBR171W, strain sec66, active compounds read low
# [8] = locus YBR231C, strain swc5, active compounds read low
# [9] = locus YBR279W, strain paf1, active compounds read low
# [10] = locus YCL011C, strain gbp2, active compounds read low
# [11] = locus YCL016C, strain dcc1, active compounds read low
# [12] = locus YCL069W, strain vba3, active compounds read low
# [13] = locus YCR088W, strain abp1, active compounds read low
# [14] = locus YDL005C, strain med2, active compounds read low
# [15] = locus YDL040C, strain nat1, active compounds read low
# [16] = locus YDR001C, strain nth1, active compounds read low
# [17] = locus YDR069C, strain doa4, active compounds read low
# [18] = locus YDR137W, strain rgp1, active compounds read low
# [19] = locus YDR159W, strain sac3, active compounds read low
# [20] = locus YDR297W, strain sur2, active compounds read low
# [21] = locus YDR334W, strain swr1, active compounds read low
# [22] = locus YDR335W, strain msn5, active compounds read low
# [23] = locus YDR392W, strain spt3, active compounds read low
# [24] = locus YEL003W, strain gim4, active compounds read low
# [25] = locus YEL037C, strain rad23, active compounds read low
# [26] = locus YEL061C, strain CIN8 (second series), active compounds read low
# [27] = locus YER015W, strain faa2, active compounds read low
# [28] = locus YER016W, strain bim1, active compounds read low
# [29] = locus YER111C, strain swi4, active compounds read low
# [30] = locus YER155C, strain BEM2 (second series), active compounds read low
# [31] = locus YFR010W, strain ubp6, active compounds read low
# [32] = locus YGL167C, strain pmr1, active compounds read low
# [33] = locus YGL173C, strain kem1, active compounds read low
# [34] = locus YGL227W, strain vid30, active compounds read low
# [35] = locus YGL240W, strain doc1, active compounds read low
# [36] = locus YGL253W, strain hxk2, active compounds read low
# [37] = locus YHR013C, strain ard1, active compounds read low
# [38] = locus YHR027C, strain rpn1, active compounds read low
# [39] = locus YHR142W, strain chs7, active compounds read low
# [40] = locus YJL092W, strain hpr5, active compounds read low
# [41] = locus YJL095W, strain BCK1 (second series), active compounds read low
# [42] = locus YJL115W, strain asf1, active compounds read low
# [43] = locus YJL129C, strain trk1, active compounds read low
# [44] = locus YJL154C, strain vps35, active compounds read low
# [45] = locus YJL164C, strain tpk1, active compounds read low
# [46] = locus YJL166W, strain qcr8, active compounds read low
# [47] = locus YKL160W, strain elf1, active compounds read low
# [48] = locus YKR026C, strain gcn3, active compounds read low
# [49] = locus YKR091W, strain srl3, active compounds read low
# [50] = locus YLL001W, strain dnm1, active compounds read low
# [51] = locus YLL026W, active compounds read low
# [52] = locus YLL041C, strain sdh2, active compounds read low
# [53] = locus YLR027C, strain aat2, active compounds read low
# [54] = locus YLR221C, strain rsa3, active compounds read low
# [55] = locus YLR258W, strain gsy2, active compounds read low
# [56] = locus YLR262C, strain YPT6 (second series), active compounds read low
# [57] = locus YLR320W, strain mms22, active compounds read low
# [58] = locus YLR342W, strain FKS1, active compounds read low
# [59] = locus YLR357W, strain rsc2, active compounds read low
# [60] = locus YLR370C, strain arc18, active compounds read low
# [61] = locus YLR384C, strain iki3, active compounds read low
# [62] = locus YML120C, strain ndi1, active compounds read low
# [63] = locus YMR058W, strain fet3, active compounds read low
# [64] = locus YMR125W, strain sto1, active compounds read low
# [65] = locus YMR129W, active compounds read low
# [66] = locus YMR205C, strain PFK2, active compounds read low
# [67] = locus YMR231W, strain pep5, active compounds read low
# [68] = locus YNL071W, strain lat1, active compounds read low
# [69] = locus YNL209W, strain ssb2, active compounds read low
# [70] = locus YNL248C, strain rpa49, active compounds read low
# [71] = locus YNL322C, strain KRE1 (second series), active compounds read low
# [72] = locus YNR049C, strain mso1, active compounds read low
# [73] = locus YOR001W, strain rrp6, active compounds read low
# [74] = locus YOR070C, strain gyp1, active compounds read low
# [75] = locus YOR080W, strain dia2, active compounds read low
# [76] = locus YOR083W, strain WHI5, active compounds read low
# [77] = locus YOR106W, strain vam3, active compounds read low
# [78] = locus YOR265W, strain rbl2, active compounds read low
# [79] = locus YOR270C, strain vph1, active compounds read low
# [80] = locus YOR290C, strain snf2, active compounds read low
# [81] = locus YPL051W, strain arl3, active compounds read low
# [82] = locus YPL078C, strain atp4, active compounds read low
# [83] = locus YPL106C, strain sse1, active compounds read low
# [84] = locus YPL240C, strain hsp82, active compounds read low
smiles,measurement,setting,value
CC(=CC1CCC(C)C2CCC(C)=C12)C(=O)O (stereo unspecified),normalized growth,[1],0.948
same,normalized growth,[2],0.904 (active)
same,normalized growth,[3],0.93
same,normalized growth,[4],0.931
same,normalized growth,[5],0.958
same,normalized growth,[6],0.929
same,normalized growth,[7],0.876 (active)
same,normalized growth,[8],0.923
same,normalized growth,[9],0.95
same,normalized growth,[10],0.986
same,normalized growth,[11],0.927
same,normalized growth,[12],0.956
same,normalized growth,[13],0.938
same,normalized growth,[14],0.953
same,normalized growth,[15],0.935
same,normalized growth,[16],0.943
same,normalized growth,[17],0.931
same,normalized growth,[18],0.573 (active)
same,normalized growth,[19],0.888
same,normalized growth,"locus YDR195W, strain ref2",1.12
same,normalized growth,[20],0.943
same,normalized growth,[21],0.927
same,normalized growth,[22],0.944
same,normalized growth,[23],0.373 (active)
same,normalized growth,[24],0.958
same,normalized growth,[25],0.942
same,normalized growth,[26],0.947
same,normalized growth,[27],0.971
same,normalized growth,[28],0.936
same,normalized growth,[29],0.923
same,normalized growth,[30],0.873
same,normalized growth,[31],0.965
same,normalized growth,[32],0.892 (active)
same,normalized growth,[33],0.891 (active)
same,normalized growth,[34],0.952
same,normalized growth,[35],0.941
same,normalized growth,[36],0.937
same,normalized growth,[37],0.954
same,normalized growth,[38],0.956
same,normalized growth,[39],0.901
same,normalized growth,[40],0.93
same,normalized growth,[41],0.927
same,normalized growth,[42],0.965
same,normalized growth,[43],0.799 (active)
same,normalized growth,[44],0.934
same,normalized growth,[45],0.923
same,normalized growth,[46],0.917
same,normalized growth,[47],0.939
same,normalized growth,[48],0.939
same,normalized growth,[49],0.93 (active)
same,normalized growth,[50],0.966
same,normalized growth,[51],0.946
same,normalized growth,[52],0.955
same,normalized growth,[53],0.953
same,normalized growth,[54],0.943
same,normalized growth,[55],0.941
same,normalized growth,[56],0.591 (active)
same,normalized growth,[57],0.779 (active)
same,normalized growth,[58],0.887 (active)
same,normalized growth,[59],1.01
same,normalized growth,[60],0.906 (active)
same,normalized growth,[61],0.926
same,normalized growth,[62],0.968
same,normalized growth,[63],0.937
same,normalized growth,[64],0.937
same,normalized growth,[65],0.928
same,normalized growth,[66],0.859 (active)
same,normalized growth,[67],0.898 (active)
same,normalized growth,[68],0.875 (active)
same,normalized growth,[69],0.978
same,normalized growth,[70],0.972
same,normalized growth,[71],0.94
same,normalized growth,[72],0.941
same,normalized growth,[73],0.942
same,normalized growth,[74],0.943
same,normalized growth,[75],0.961
same,normalized growth,[76],0.933
same,normalized growth,[77],0.914
same,normalized growth,[78],0.956
same,normalized growth,[79],0.727 (active)
same,normalized growth,[80],0.918
same,normalized growth,[81],0.907 (active)
same,normalized growth,[82],0.946
same,normalized growth,[83],1.04
same,normalized growth,[84],0.925 (active)
CC(=CC1CCC(C)C2C1=C(C)CC2O)C(=O)O (stereo unspecified),normalized growth,[1],1.01
same,normalized growth,[2],1.04
same,normalized growth,[3],1.01
same,normalized growth,[4],1.02
same,normalized growth,[5],1.01
same,normalized growth,[6],1.02
same,normalized growth,[7],1.02
same,normalized growth,[8],1.02
same,normalized growth,[9],1.02
same,normalized growth,[10],1.02
same,normalized growth,[11],1.01
same,normalized growth,"locus YCL061C, strain MRC1, active compounds read low",1.02
same,normalized growth,[12],1.01
same,normalized growth,[13],1.01
same,normalized growth,[14],1.03
same,normalized growth,[15],1.01
same,normalized growth,[16],1.01
same,normalized growth,[17],1
same,normalized growth,[18],1.04
same,normalized growth,[19],1.04
same,normalized growth,"locus YDR195W, strain ref2",1.02
same,normalized growth,[20],1.02
same,normalized growth,[21],1.02
same,normalized growth,[22],1.02
same,normalized growth,[23],0.944
same,normalized growth,[24],1.02
same,normalized growth,[25],1.01
same,normalized growth,[26],1.02
same,normalized growth,[27],1.03
same,normalized growth,[28],1.02
same,normalized growth,[29],1.01
same,normalized growth,[30],1.03
same,normalized growth,[31],1.03
same,normalized growth,[32],1.01
same,normalized growth,[33],1.03
same,normalized growth,[34],1.01
same,normalized growth,[35],1.02
same,normalized growth,[36],1.03
same,normalized growth,[37],1.03
same,normalized growth,[38],1.04
same,normalized growth,[39],1.02
same,normalized growth,[40],1.02
same,normalized growth,[41],1.02
same,normalized growth,[42],1.02
same,normalized growth,[43],1.04
same,normalized growth,[44],1.01
same,normalized growth,[45],1.01
same,normalized growth,[46],1.02
same,normalized growth,[47],1
same,normalized growth,[48],1.01
same,normalized growth,[49],1.02
same,normalized growth,[50],1.03
same,normalized growth,[51],1.03
same,normalized growth,[52],1.01
same,normalized growth,[53],1.02
same,normalized growth,[54],1.01
same,normalized growth,[55],1.01
same,normalized growth,[56],1.02
same,normalized growth,[57],1.02
same,normalized growth,[58],1.02
same,normalized growth,[59],0.995
same,normalized growth,[60],0.997
same,normalized growth,[61],1.02
same,normalized growth,[62],1.02
same,normalized growth,[63],1.03
same,normalized growth,[64],0.987
same,normalized growth,[65],1.02
same,normalized growth,[66],1.02
same,normalized growth,[67],1.02
same,normalized growth,[68],1.03
same,normalized growth,[69],1.03
same,normalized growth,[70],1.07
same,normalized growth,[71],1.01
same,normalized growth,[72],1.01
same,normalized growth,[73],1.04
same,normalized growth,[74],1
same,normalized growth,[75],1.02
same,normalized growth,[76],1.01
same,normalized growth,[77],1.01
same,normalized growth,[78],1.02
same,normalized growth,[79],1.07
same,normalized growth,[80],0.989
same,normalized growth,[81],1.03
same,normalized growth,[82],1.01
same,normalized growth,[83],1.03
same,normalized growth,[84],1.02
